# DT40 TDP1 no CPT: qHTS for Inhibitors of human tyrosyl-DNA phosphodiesterase 1 (TDP1): qHTS in cells in absence of CPT | Potency, µM (titrated, usually from 46.2 µM), for inactives: at the top dose activity change, negative = growth inhibition, most hits filed as inhibitors | 420,000 compounds, 15% hits | AID 686978, 2013 | DT40 Tdp1-/- hTDP1 cells, no CPT, ATP luminescence, 48 h; also: potency is read from the fitted curve at half-maximal effect; nearly all actives have a fitted effect of over 55% in size
#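 A cellular qHTS used chicken DT40 cells lacking endogenous Tdp1 but carrying stably transfected human TDP1. Compounds were applied without camptothecin, and cell growth kinetics were judged by ATP-dependent luminescence after ≥48 hr.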
# DT40 TDP1 CPT: DT40-hTDP1 cell growth loss with CPT; 420,000 compounds, 12% hits; chicken DT40 Tdp1-/-;hTDP1 cells + 20 nM CPT, ATP luminescence, 48 h; Potency, µM (highest dose often 46.2 µM), for inactives: at the top dose activity change, negative = growth inhibition, hits mostly inhibitors; also: potency is read from the fitted curve at half-maximal effect; nearly all actives have a fitted effect of over 55% in size
#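 Chicken DT40 Tdp1-/- cells complemented with human TDP1, 400 cells/well, exposed to compounds plus 20 nM camptothecin for at least 48 h at 37 C; viability read as ATP content by CellTiter-Glo luminescence.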
# HT1080-NT tox: kills 2HG-producing HT-1080-NT fibrosarcoma cells; HT-1080-NT fibrosarcoma viability, CellTiter-Glo ATP luminescence, 48 h; Potency, µM (top dose mostly 46.1 µM), without a hit: at the highest dose activity, negative = less viability, actives largely listed as cytotoxic; 360,000 compounds, 1.6% hits; AID 686970;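 also: NT is the 2HG producing partner of a matched IDH1 knockdown line; potency is read from the fitted curve at half-maximal effect; 0% = DMSO-treated cells and -100% = media-only wells without cells; nearly all actives have a fitted effect of over 55% in size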
#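 Fibrosarcoma NT cells, 750 per well in 5% FBS RPMI, were exposed to compound for 48 hours. Viability: CellTiter-Glo luminescence.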
# ELG1 repair inh: blocks ELG1-dependent DNA repair in HEK293T cells; HEK293T ELG1-luciferase reporter, luminescence, 16 h; DNA damage induced by 5-fluorouridine; AID 504467; Potency, µM (top dose mostly 46.1 µM), for inactives: top-dose activity change, negative = inhibition, actives largely listed as inhibitors; 330,000 compounds, 2.3% hits; also: potency is read from the fitted curve at half-maximal effect; nearly all actives have a fitted effect of over 55% in size
#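 Luminescence from the luciferase reporter, measured 30 min after ONE-Glo reagent at room temperature, was the read-out. Beforehand, 2,000 cells per well were exposed for 16 hr at 37 °C to 5-fluorouridine together with compound or vehicle.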
# HT1080 IDH1KD tx: kills HT-1080 cells with IDH1 knockdown. HT-1080 IDH1 knockdown viability, ATP luminescence, 48 h. Potency, µM (series often up to 46.1 µM), for the others: at the top dose activity, negative = toxicity, actives largely listed as cytotoxic. 360,000 compounds, 2% hits;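 also: potency is read from the fitted curve at half-maximal effect; 0% = DMSO wells and -100% = cell-free medium wells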
#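 In this qHTS, HT-1080 cells depleted of IDH1 are exposed for 48 h at 37 °C to compound titrations. Toxicity is scored from CellTiter-Glo luminescence, with DMSO as full viability and medium alone as none.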
# IL1B secr inh: inhibitors of inflammasome signaling (IL-1 beta secretion); activity change, % at 57.5 µM; THP-1 LPS/ATP IL-1B secretion, AlphaLISA, 16 h; stronger effect = lower value; 360,000 compounds, 4.7% hits; in the data active = activity change below about -50%; inconclusive = mostly about -30% to -49%
#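 THP-1 cells pretreated 1 hr with compounds (up to 57.5 uM final), then stimulated with LPS (250 ng/mL final) plus ATP (1.25 mM final); secreted IL-1B measured by AlphaLISA after 16 hr, decreased signal indicating inhibition.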
# The depositor's hits bear a star; ? = inconclusive; . = no result given; [ ] = remark or other dose. Only some compounds are listed: those with a hit (about 19% of all), similar ones and a draw of the others. Unless noted, calls follow the shape of the dose curve; as a rule, active = well fitted curve in the direction sought with a large enough effect; inconclusive = small, poorly fitted or top-dose-only effect, or another doubt; inactive = no such curve, though single readings can be large; an effect the other way counts as inactive or inconclusive. Unless noted, % is scaled to controls: 0 for no effect and ±100 for the full control effect.
SMILES,DT40 TDP1 no CPT,DT40 TDP1 CPT,HT1080-NT tox,ELG1 repair inh,HT1080 IDH1KD tx,IL1B secr inh
O=C(O)C=Cc1ccc(Cn2ccnc2)cc1,-4%,5%,.,.,.,.
COc1cc(/C=C2\SC(=O)N(CC(=O)Nc3ccccc3F)C2=O)cc(Cl)c1O,13µM*,18µM*,?,-18%,?,31
CCOc1ccc(Cl)cc1-c1cc(C(=O)NC2CCCCC2)[nH]n1,16µM*,18µM*,?,.,0%,-10
Cc1ccc(-n2c(SCC(=O)NCC3CCCO3)nc3ccccc3c2=O)cc1 (stereo unspecified),-1%,?,-1%,0%,1%,-25
N/C(=N/OC(=O)c1ccccc1Cl)c1ncc([N+](=O)[O-])s1,8.2µM*,3.7µM*,29µM*,?,18µM*,-88*
CCOc1cc(C(=O)N2CCC(CC3CC(c4cccc(Br)c4)=NO3)(C(=O)NCC3CCCCC3)CC2)cc(OCC)c1OCC (stereo unspecified),21µM*,?,1%,?,1%,?
CCOc1ccc(N2C(=O)CC(SC(=NC)Nc3ccc4c(c3)OCO4)C2=O)cc1 (stereo unspecified),?,-22%,-11%,26µM*,-25%,1
O=C(COC(=O)/C=C/c1ccccc1)Nc1cc(C(F)(F)F)ccc1N1CCOCC1,11%,-1%,-19%,21%,-12%,17
COc1ccccc1CNC(=O)c1ccc2nc(C)c(N(C)Cc3ccc(NC(C)=O)cc3)n2c1,15µM*,16µM*,19%,.,4%,-22
O=C(Oc1ccc2ccccc2c1)C1CCC1,-24%,-13%,4%,5%,2%,28
COc1cccc(/C=C/C(=O)Nc2ccc3nc4n(c(=O)c3c2)CCCC4)c1OC,18µM*,21µM*,?,?,?,-10
S=c1[nH]nc(CN2CCCC2)n1Cc1ccccc1,0%,-6%,0%,7%,2%,3
Cc1ccccc1S(=O)Cc1ccc(C(=O)NCc2ccccc2Cl)o1 (stereo unspecified),?,21µM*,.,.,.,.
O=C(CCS(=O)(=O)Cc1ccccc1)N1CCN(c2ccc([N+](=O)[O-])cc2)CC1,?,?,0%,?,-6%,-22
NCCCC[C@H](NC(=O)[C@@H]1CCCN1C(=O)[C@@H]1CSSC[C@H](NC(=O)CNC(=O)CNC(=O)CN)C(=O)N[C@@H](Cc2ccc(O)cc2)C(=O)N[C@@H](Cc2ccccc2)C(=O)N[C@@H](CCC(N)=O)C(=O)N[C@@H](CC(N)=O)C(=O)N1)C(=O)NCC(N)=O,-4%,-12%,.,.,.,.
Cc1cc(-c2nnnn2-c2ccc(F)cc2)no1,-4%,-14%,0%,-4%,-4%,-11
COc1ccc(-c2nnc(SCC(=O)c3[nH]c(C)c(C(C)=O)c3C)o2)cc1,18µM*,13µM*,-7%,?,-11%,49
CCOC(=O)c1ccccc1NC1(c2ccc(OC)cc2)C(=O)c2ccccc2C1=O,?,-23%,.,.,.,.
NNc1nc(-c2ccccc2)nc2sc3c(c12)CCCC3,21µM*,?,-18%,?,-11%,-15
COc1cc(/C=C/C(=O)N2CCCC2)cc(OC)c1OC,3%,9%,10%,-15%,8%,0
CNc1c(NC(=O)c2cc(OC)cc(OC)c2)c(=O)oc2ccccc12,-28%,0%,.,.,.,.
CN(C(=O)CSc1nnc(-c2ccc(Cl)cc2)n1CC1CCCO1)C1CCS(=O)(=O)C1 (stereo unspecified),-4%,-4%,9%,1%,17%,-1
COc1ccc(-n2nc(C(=O)NCC(=O)N3CCCCCC3)c3ccccc3c2=O)cc1,-29%,-6%,2%,17%,-22%,-3
CC1=C(C(=O)Nc2ccccc2)C(c2ccccc2)n2nc(-c3ccco3)nc2N1 (stereo unspecified),-26%,-25%,.,.,.,.
Cc1cnc(C(=O)OC(C)C(=O)Nc2ccccc2-c2ccccc2)cn1 (stereo unspecified),-24%,-14%,-12%,-2%,-14%,2
SMILES,DT40 TDP1 no CPT,DT40 TDP1 CPT,HT1080-NT tox,ELG1 repair inh,HT1080 IDH1KD tx,IL1B secr inh
COCCNC(=O)CN1C(=O)NC2(CCOc3ccccc32)C1=O (stereo unspecified),0%,-7%,-1%,4%,-4%,-7
Clc1ccc(OCCOCCN2CCc3ccccc3C2)c(Cl)c1,23µM*,?,23µM*,-2%,23µM*,-82*
COc1ccc(/C=N/NC(=O)c2[nH]c(C)c(C(=O)N/N=C/c3ccc(OC)cc3)c2C)cc1,?,?,-6%,21µM*,1%,-18
CC(=O)N[C@H]1[C@H](Oc2ccc3c(c2)CCC2C3CC[C@]3(C)C(=O)CCC23)O[C@H](CO)[C@@H](O)[C@@H]1O (stereo partly specified),-26%,-1%,-1%,-14%,-2%,59
COCCNc1nc(NCCOc2ccccc2)c2sc(-c3ccccc3)cc2n1,15µM*,16µM*,15µM*,.,23µM*,-107*
COc1cccc(/C=N/N2CCN(c3ccncc3S(=O)(=O)N3CCCCC3)CC2)c1,2.6µM*,?,18%,-3%,16%,-12
COc1ccc(CNC(=O)CN2c3ccccc3S(=O)(=O)c3ccccc32)cc1,2%,-11%,-10%,-17%,-3%,-3
COC(=O)[C@H](CC(C)C)NC(=O)/C=C/[C@H]1O[C@@H](n2ccc(=O)[nH]c2=O)[C@H](O)[C@@H]1O,9%,2%,18%,.,?,34
CC(C)NC(=O)c1ccc(-c2ccccc2C(F)(F)F)o1,-15%,-21%,2%,?,2%[9.24 µM],?
Nc1ccc2c(c1)ncn2CCCn1cnc2cc(N)ccc21,?,21µM*,-6%,-4%,-33%,-3
COc1ccc2sc(-c3ccc(N(C)C)cc3)c(C#Cc3cncn3C)c2c1,5.8µM*,5.8µM*,26µM*,-11%,26µM*,-6
Cc1cc(C)cc(NS(=O)(=O)CCCS(=O)(=O)Nc2cc(C)cc(C)c2)c1,?,?,?,.,21µM*,-81*
CN(C)CCN(Cc1ccccc1)S(=O)(=O)c1ccc(-c2cc(C(F)(F)F)on2)s1,12µM*,15µM*,.,.,.,.
C[C@@H]1CNC(=O)c2c(C(=O)NCc3ccc(CNC(=O)OC(C)(C)C)cc3)ncn21,21µM*,?,1%,.,1%,1
CCCCCC(=O)N1C[C@@H](O)[C@H](n2cc(COC(=O)c3ccccc3)nn2)C[C@@H]1c1ccc(OC)cc1,-2%,21%,14%,.,16%,17
CC1(C)NC(=O)N(CCC(=O)Nc2ccc(C(C)(C)C)cc2)C1=O,-38%,9%,-2%,.,-2%,25

# Compound activity as filed in PubChem.
